PubChem BioAssay (NCI)
This is part of a sample that, as a whole, favours compounds with a hit. Of some 83,000 tested, about 20% had one in any assay.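 Note: values are percent growth. 100 is the growth of untreated cells, values between 100 and 0 indicate rising inhibition; between -100 and 0 indicates cell death.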 Activity calls are given as the source filed them. How the source made its calls: active means growth percent below 10; inactive means the rest.

These compounds were tested on NCI/ADR-RES ovarian (assay: NCI-60 one-dose screen, 48 h (100 = growth as untreated, 0 = no growth, -100 = all killed)). Conditions: 10 µM unless noted.
In the case of `COc1ccc(Cn2cc3c(c2-c2ccccc2)CCc2cnoc2-3)cc1OC`, the growth is reported as 6.32% (active). In the case of `Cc1ccc2c(O)c(O)cc(NC(C)CCCN)c2n1` (stereo not given), the growth is reported as 91.3% (inactive). For `CC(C)(C)c1ccc([I+]c2ccc(C(C)(C)C)cc2)cc1`, the growth was 90.2% (inactive). With `COC(=O)/C(Br)=C/c1c[nH]c2ccc(Br)cc12` the growth was 80.4% (inactive). With `COC(=O)c1ccc2[nH]c(O)c(C(=Nc3ccc(N(C)C(=O)CN4CCN(C)CC4)cc3)c3cccc(OC)c3)c2c1` the growth was 99.5% (inactive). In the case of `C#CCCCCCCC[C@@H]1OC(=O)[C@H]([C@@H](C)CC)NC(=O)[C@@H]([C@@H](C)CC)NC(=O)CC(=O)[C@@H]1C`, the growth is reported as 99.2% (inactive). With `COC(=O)c1ccc2[nH]c(O)c(C(=Nc3ccc(N(C)C(=O)CN4CCN(C)CC4)cc3)c3ccc(C)cc3)c2c1` the growth was 70.7% (inactive). With `COC(=O)C(C)[C@H]1CC[C@@H]2[C@]1(C)CC=C1[C@]23C=C[C@]2(C[C@@H](OC(C)=O)CC[C@]12C)C(C(=O)OC)C3C(=O)OC` (stereo not given in full) the growth was 94.3% (inactive). In the case of `Cc1nc2c(nnn2-c2ccccc2)c2nc(-c3ccccc3)oc(=O)c12`, the growth is reported as 112% (inactive). For `CC(O)C(N)=O` (stereo not given), the growth was 118% (inactive). `Nc1nc2c(c3cnccc13)C(c1cccc(Cl)c1)Cc1cnccc1-2` (stereo not given) was tested, and the growth was 6.79% (active). In the case of `CC(=O)OCC1O[C@@H](OC(C)=O)[C@@H](NC(=O)NS(=O)(=O)c2ccccc2)C(OC(C)=O)[C@@H]1OC(C)=O` (stereo not given in full), the growth is reported as 113% (inactive). For `CCOC(=O)c1ccc2n1CCCc1cnc(NC(C)=O)nc1-2`, the growth was 108% (inactive). For `CCCCCCCCCCCCCCCCCC1=NCCN1CCNC(C)=O`, the growth was 98.2% (inactive). For `Clc1ccc(N/N=C(/c2ccccc2)c2ccccn2)nc1`, the growth was 5.2% (active). With `COc1ccc(-n2nnnc2-c2cn[nH]c2C(F)(F)F)cc1` the growth was 129% (inactive). For `COc1cc2ncnc(-n3ncc4cc(NC(=O)Nc5ccc(Cl)c(Cl)c5)ccc43)c2cc1OC`, the growth was -30.7% (active). In the case of `CCOC(=O)c1c(C)oc2ncnc(Nc3ccc(C(=O)NCCc4ccccc4)cc3)c12`, the growth is reported as 76.9% (inactive). With `CC(=O)/C(=C/c1ccc(-c2ccccc2)cc1)C(=O)c1ccccc1` the growth was 93.1% (inactive). `N=C(N)c1ccc(-c2ccc(-c3ccc(F)cc3)s2)cc1` was tested, and the growth was -77.1% (active). `NC(=O)CC(NC(=O)COc1ccc(Cl)cc1Cl)C(=O)O` (stereo not given) was tested, and the growth was 112% (inactive). With `Cc1nc(NC(=O)NC2CCCCC2)sc1C(=O)NN` the growth was 118% (inactive). With `CCOC(=O)C1=C(C(F)(F)F)NC(=S)NC1CN1C(=O)c2ccccc2C1=O` (stereo not given) the growth was 112% (inactive). For `NC(=O)c1c(Nc2ccccc2)nn2cc(-c3nc4ccccc4s3)c(N)nc12`, the growth was 98.9% (inactive). With `O=C(/C=C/c1ccc(Br)cc1)c1ccccc1` the growth was 99.5% (inactive). `Cc1c(O)c(N=Nc2ccc(C(=O)O)c(O)c2)c2ccccc2c1O` was tested, and the growth was 110% (inactive). With `COc1ccc2c(c1)/C(=C/c1c(-c3cc(OC)c(OC)c(OC)c3)nc3sccn13)C(=O)N2` the growth was 98.9% (inactive). With `CCOC(=O)c1cc(C(=O)c2ccc(Br)cc2)n2cc(C)cc(C)c12` the growth was 99.6% (inactive). With `COc1cccc(Cn2cc3c(c2)-c2oncc2CC3)c1` the growth was 6.75% (active). `CCCCCSc1ccc2nc(NC(=O)OCC)sc2c1` was tested, and the growth was 11.9% (inactive). `COc1ccc(C2C3(C#N)C(N)=NC(=C(C#N)C#N)C23C#N)cc1OC` (stereo not given) was tested, and the growth was 114% (inactive). `CCCCCCCCCCCCCCCC[n+]1cccc(C#N)c1` was tested, and the growth was 96.3% (inactive). With `CC(C)OC(=O)c1ccc2n1CCCc1cnc(Nc3ccccc3)nc1-2` the growth was 69.7% (inactive). With `COc1cc(Cn2ccc3c2-c2oncc2CC3)cc(OC)c1` the growth was -13.9% (active). With `COC(=O)c1ccc(C(=Nc2ccc(N(C)C(=O)CN3CCN(C)CC3)cc2)c2c(O)[nH]c3ccc(C(=O)OC)cc23)cc1` the growth was 107% (inactive). In the case of `COc1cccc2c1nc1cccc(OC)c1[n+]2[O-]`, the growth is reported as 37.4% (inactive). In the case of `CC(=O)NNC(=O)c1sc(NC(C)=O)nc1C`, the growth is reported as 104% (inactive). For `CCOC(=O)NNc1[nH]c(-c2ccc(OC)cc2)cc1C#N`, the growth was 88.9% (inactive). With `COc1cc(N)c2nccc(C)c2c1OC` the growth was 131% (inactive). In the case of `CCOC(=O)c1c2c(cn1Cc1ccccc1)-c1oncc1CC2`, the growth is reported as 98.3% (inactive).
